# Bioassay records from PubChem.
# TDP1 block = TDP1 (human) enzyme inhibition | AID 485290 | recombinant TDP1, AlphaScreen DNA substrate cleavage | 350,000 compounds, 0.28% hits | Potency, µM (series often up to 130 µM), without a hit: top-dose activity change, negative = inhibition, most hits filed as inhibitors | Q9NUW8; further: potency means the concentration at half of the fitted maximal effect; nearly all actives have a fitted effect of over 40% in size
# Target sequence (Q9NUW8 whole entry, looked up): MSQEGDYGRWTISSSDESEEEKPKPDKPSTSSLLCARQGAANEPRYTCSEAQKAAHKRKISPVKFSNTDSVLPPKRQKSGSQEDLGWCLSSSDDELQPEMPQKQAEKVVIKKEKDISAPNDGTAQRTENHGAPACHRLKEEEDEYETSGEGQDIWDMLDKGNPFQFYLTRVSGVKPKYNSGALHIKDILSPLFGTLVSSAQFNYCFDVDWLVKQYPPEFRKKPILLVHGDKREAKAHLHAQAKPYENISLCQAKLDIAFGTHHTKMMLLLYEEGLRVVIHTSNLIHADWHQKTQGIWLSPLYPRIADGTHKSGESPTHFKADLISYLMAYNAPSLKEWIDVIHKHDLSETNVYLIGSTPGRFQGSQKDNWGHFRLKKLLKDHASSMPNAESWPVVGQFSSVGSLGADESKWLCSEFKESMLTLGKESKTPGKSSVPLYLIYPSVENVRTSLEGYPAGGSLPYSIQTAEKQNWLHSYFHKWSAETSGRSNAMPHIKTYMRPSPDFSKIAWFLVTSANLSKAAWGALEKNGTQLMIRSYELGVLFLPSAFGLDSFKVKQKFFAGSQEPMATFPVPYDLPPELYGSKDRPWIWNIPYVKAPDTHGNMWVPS
#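 Recombinant human Tdp1 (E. coli-expressed, 1 nM final) preincubated with compounds 15 min at room temperature, then 5'-biotin/3'-phosphotyrosine-FITC DNA substrate (15 nM final) added for 5 min. AlphaScreen beads (10 ug/ml final) added 10 min; cleavage lowers signal.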
# ELG1 repair inh = ELG1-dependent DNA repair inhibition. HEK293T ELG1-luciferase reporter, luminescence, 16 h; DNA damage induced by 5-fluorouridine. AID 504467. Potency, µM (titrated, usually from 46.1 µM), without a hit: at the highest dose activity change, negative = inhibition, actives largely listed as inhibitors. 330,000 compounds, 2.3% hits; further: potency means the concentration at half of the fitted maximal effect; nearly all actives have a fitted effect of over 55% in size
#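 Cells (2,000 per well) received 5-fluorouridine plus test compound or DMSO and were incubated 16 hr at 37 °C, 5% CO2. Luciferase activity was read by luminescence 30 min after ONE-Glo addition; signal suppression marked inhibition of damage-induced ELG1 function.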
# IL1B secr inh = inhibitors of inflammasome signaling (IL-1 beta secretion) | activity change, % at 57.5 µM | THP-1 LPS/ATP IL-1B secretion, AlphaLISA, 16 h; active compounds read low | 360,000 compounds, 4.7% hits; in the data active means activity change below about -50%; inconclusive means mostly about -30% to -49%
#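 THP-1 cells pretreated 1 hr with compounds (up to 57.5 uM final), then stimulated with LPS (250 ng/mL final) plus ATP (1.25 mM final); secreted IL-1B measured by AlphaLISA after 16 hr, decreased signal indicating inhibition.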
# Giardia kill = kills Giardia lamblia | activity change, % at 7.66 µM, hits read low | Giardia lamblia trophozoite viability | 340,000 compounds, 0.15% hits; in the data active means activity change below about -80%; inconclusive means between about -30% and that limit;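 further: parasites exposed to compound for two days anaerobically before the ATP read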
#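 Killing of trophozoites was scored by loss of ATP luminescence after a 48 hrs anaerobic exposure to compounds at 37 deg C, using 100 cells per well.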
# TDP1 cell noCPT = qHTS for Inhibitors of human tyrosyl-DNA phosphodiesterase 1 (TDP1): qHTS in cells in absence of CPT; DT40 Tdp1-/- hTDP1 cells, no CPT, ATP luminescence, 48 h; Potency, µM (titrated, usually from 46.2 µM), for inactives: at the top dose activity change, negative = growth inhibition, actives largely listed as inhibitors; 420,000 compounds, 15% hits; further: potency means the concentration at half of the fitted maximal effect; nearly all actives have a fitted effect of over 55% in size
#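 Camptothecin absent (DMSO only). Human TDP1-complemented DT40 knockout cells, 400 cells/well, 37 °C for minimum 48 hr; ATP measured via CellTiter-Glo, 30 min dark incubation, luminescence.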
# DT40 TDP1 CPT = DT40-hTDP1 cell growth loss with CPT. chicken DT40 Tdp1-/-;hTDP1 cells + 20 nM CPT, ATP luminescence, 48 h. Potency, µM (series often up to 46.2 µM), inactives show at the highest dose activity change, negative = growth inhibition, actives largely listed as inhibitors. 420,000 compounds, 12% hits; further: potency means the concentration at half of the fitted maximal effect; nearly all actives have a fitted effect of over 55% in size
#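 Cell growth measured by CellTiter-Glo luminescence after a minimum 48 h, 37 C compound exposure with 20 nM CPT in Tdp1-knockout DT40 cells stably expressing hTDP1, seeded 400/well; qHTS titration format.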
# * hit, by the source's call; i = inactive; ? = inconclusive; nt = no result given; [ ] = dose if it differs, or a comment. Sampled rows, rich in hits. Any-hit rate of the full collection: about 19%. Unless noted, the call rests on the fitted dose curve; in most records, active means well fitted curve in the direction sought with a large enough effect; inconclusive means small, poorly fitted or top-dose-only effect, or another doubt; inactive means no such curve, though single readings can be large; an effect the other way counts as inactive or inconclusive. On the % scale 0 is the no-effect control and ±100 the full control effect.
SMILES,TDP1 block,ELG1 repair inh,IL1B secr inh,Giardia kill,TDP1 cell noCPT,DT40 TDP1 CPT
N#CCCN(Cc1ccccc1)C(CCc1ccccc1)C(=O)NC1CCCCC1 (stereo unspecified),nt,nt,-8,nt,?,?
Cc1ccc(OCCC(=O)N(CCC(C)C)c2c(N)n(Cc3ccccc3)c(=O)[nH]c2=O)cc1,-6%,1%,-1,2,21µM*,-9%
Cc1nc2cnc(Oc3ccccc3)nc2n(CCc2ccccc2)c1=O,nt,nt,nt,nt,7%,1%
Cc1ccc(N=C2CCCCCN2C)c(C#N)c1,6%,?,0,27,-10%,-12%
CCCCCCN1C[C@H](O)[C@@H](n2cc(COC(=O)c3ccccc3)nn2)C[C@@H]1c1ccc(Cl)cc1,nt,nt,45,nt,?,?
Cc1ccccc1Nc1nnc(SCC(=O)N(C)C2CCS(=O)(=O)C2)s1 (stereo unspecified),1%,-13%,3,5,-5%,17%
CNC(=O)COc1coc(CN2CCN(c3ccc(F)cc3)CC2)cc1=O,1%,6%,12,12,26%,-2%
S=c1[nH]nc(CN2CCCC2)n1Cc1ccccc1,-3%,7%,3,-2,0%,-6%
CCOC(=O)N1CCN(Cc2nc3c(c(=O)[nH]c(=O)n3C)n2Cc2ccccc2C)CC1,1%,-13%,6,-14,1%,-15%
CCOC(=O)/C(C#N)=C/c1ccc(-c2ccc(C)cc2)o1,-2%[12.3 µM],nt,nt,nt,?,?
C[C@H]1CN([C@@H](C)CO)C(=O)CCCn2nncc2CO[C@@H]1CN(C)Cc1cccc(C(F)(F)F)c1,nt,nt,11,nt,23µM*,21µM*
CCCCNC1=CC(=O)C(=O)c2ccccc21,-3%,9%,20,3,21µM*,8.2µM*
COC(=O)[C@@H]1CCCN1C(=O)c1cc(NC(=O)C2CCC2)c2c(c1)nc(-c1ccncc1)n2C,nt,nt,nt,nt,-13%,-21%
O=C(Nc1ccccc1F)c1ccc(Cn2nc(N3CCN(c4ccccc4)CC3)ccc2=O)o1,8%,nt,nt,nt,15µM*,23µM*
Cc1ccc(C)c(NC(=O)COC(=O)c2c(-c3ccccc3)noc2C)c1,nt,nt,12,nt,-7%,-4%
COc1ccc(C(=O)c2cnc3ccccc3c2-c2ccccc2)cc1,6%,?,28,9,?,-21%
CS(=O)(=O)N1CCc2cc(C(=O)Nc3ccc(Cl)c(C(F)(F)F)c3)ccc21,2%,nt,nt,nt,8.2µM*,18µM*
CS(=O)(=O)c1ccc(C(=O)OCC#CCSc2nnc(-c3cccc4ccccc34)o2)cc1,0%,nt,nt,nt,nt,nt
O=C(NCc1ccccc1)c1ccc2c(=O)n(CC3CCCO3)c(=S)[nH]c2c1 (stereo unspecified),2%,-23%,40,10,-11%,?
O=C(CCCCCNc1nc(=S)[nH]c2ccccc12)NCCc1ccccc1,5%,?,27,16,?,?
C=CCC[C@H](Cc1ccc(F)cc1)C(=O)OC[C@H](Cc1c[nH]c2ccccc12)NC(=O)[C@H](CC=C)CC(=O)N(CCO)Cc1ccccc1,3%,21µM*,?,0,26µM*,?
CCOC(=O)c1ccc(N2CN(CCc3ccccc3)CNC2=S)cc1,0%,17%,-10,-3,?,16µM*
COCCn1c(SCC(=O)Nc2ccc(Cl)c(S(=O)(=O)N(C)C)c2)nc2ccccc21,4%,18µM*,0,-3,16µM*,?
C=C(C)C1CC=C(C)/C(=N/NC(=O)c2ccc(NC(=O)c3cccc(C)c3)cc2)C1 (stereo unspecified),2%,?,-21,5,18µM*,?
CN(C)S(=O)(=O)c1ccc2nnn(OCC(=O)NC34CC5CC(CC(C5)C3)C4)c2c1,5%,-2%,13,-2,26µM*,?
SMILES,TDP1 block,ELG1 repair inh,IL1B secr inh,Giardia kill,TDP1 cell noCPT,DT40 TDP1 CPT
Nc1c(C(=O)NCc2ccc(Cl)cc2)sc2nc(-c3ccc(F)cc3)ccc12,2%,nt,nt,nt,21µM*,18µM*
Cc1cc(Br)ccc1OCCCCN1CCC(C)CC1,-3%,-2%,?,-8,?,23µM*
Fc1cccc(COc2ccccc2CNc2ccccc2)c1,-1%,-11%,-6,4,-36%,-14%
CCC1CN(C(=O)Nc2cc(C)cc(C)c2)c2ccccc2O1 (stereo unspecified),4%,nt,nt,nt,?,?
CCOc1ccc2[nH]c3c(NCCN(CC)CC)ncnc3c2c1,nt,?,-96*,14,-1%,13%
CCC(c1nnc(SCc2nc3ccccc3s2)n1Cc1ccccc1)N(C)C (stereo unspecified),4%,?,1,-13,?,-26%
COc1ccc(NC(=O)Cn2ccn(-c3ccccc3)c(=O)c2=O)cc1,0%,nt,nt,nt,2%,-3%
CCc1ccccc1NC(=O)C1CCN(C(=O)N2CC(C)Oc3ccc(Cl)cc32)CC1 (stereo unspecified),0%,nt,nt,nt,?,?
CN1CCN(c2ccccc2NC(=O)c2ccc(N3CCCCC3)c([N+](=O)[O-])c2)CC1,3%,?,-63*,0,12µM*,12µM*
Cc1nc2nc(NC(=O)c3ccc(Cl)cc3)[nH]n2c(=O)c1Cc1ccccc1,7%,nt,nt,nt,-6%,0%
COc1ccc(C(=O)NC(=S)Nc2cccc3ncccc23)cc1[N+](=O)[O-],5%,-11%,-6,-12,?,-26%
COc1cccc(C2c3[nH]c4ccccc4c3CCN2Cc2cnc(C)s2)c1OC (stereo unspecified),5%,?,-8,0,15µM*,?
CCOc1ccccc1C1CC(=O)Nc2cc3c(cc21)OCCO3 (stereo unspecified),4%,?,7,27,0.52µM*,1µM*
CCOc1ccc(NC(=O)CSc2nnc(C)n2C2CC2)cc1S(=O)(=O)N1CCCC1,0%,?,11,-8,3%,-16%
Cc1nn(C)cc1C(C)NC(=O)c1cc(COc2c(F)cccc2F)on1 (stereo unspecified),3%,1%,-25,3,9%,-28%
COc1cc(NC(=O)Cn2nc(C(F)(F)F)c3c2CCCC3)c(OC)cc1Cl,-1%,nt,nt,nt,16µM*,21µM*
COCCn1c(=O)c(CCc2ccccc2)nc2cnc(Nc3cccc(OC)c3)nc21,nt,nt,nt,nt,-14%,2%
COc1ccccc1NC(=O)COC(=O)CCc1ccc(S(=O)(=O)N2CCOCC2)cc1,-1%[56.1 µM],13%,4,8,21%,5%
CN(C)Cc1nc2ccccc2c(=O)n1Cc1nc(-c2cc3ccccc3o2)cs1,10%,?,32,6,18µM*,?
O=C(Nc1ccsc1C(=O)O)c1cccc(Oc2ccccc2)c1,nt,?,27,?,-15%,?
CC(CNC(=O)c1sc2ncccc2c1-n1cccc1)c1ccccc1 (stereo unspecified),3%,nt,nt,nt,26µM*,?
